In the library only some 2.2% were active in any assay of this set; here they are far more common.
Abeta yeast res: A-beta toxicity reversal in yeast. yeast expressing A-beta42, growth rescue, OD600, 48 h; response scale: 0% DMSO, 100% iron-clioquinol control. Potency, µM (doses to about 46.1 µM), most hits filed as activators. 410,000 tested, 0.063% active. AID 1347071; further: nearly all actives have a fitted effect of over 55% in size
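Growth rescue measured by 600 nm absorbance after 48 h yeast culture at 30 C with compound. Values normalized between DMSO and an equimolar ferric chloride plus clioquinol control.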
TDP-43 yeast inh: TDP-43 toxicity inhibition in yeast | AID 652104 | TDP-43 expressing yeast growth rescue, BacTiter-Glo, 24 h | 410,000 tested, 1.8% active | Potency, µM (highest dose often 46.1 µM), usual class: activators; further: nearly all actives have a fitted effect of over 50% in size
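Growth rescue of TDP-43-toxic yeast measured as ATP luminescence (BacTiter-Glo). Cells grown to mid-log in raffinose, induced in galactose at OD600=0.02, exposed to compound 24 hr at 30 deg C.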
Mito fusion yeast: mitochondrial division inhibition or fusion activation. S. cerevisiae fusion-defective mutant growth rescue, CellTiterGlo 48 h. Potency, µM (doses to about 46.1 µM), actives largely listed as activators. 320,000 tested, 0.23% active; further: nearly all actives have a fitted effect of over 45% in size
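Temperature-sensitive fusion-defective S. cerevisiae (e.g. fzo1-1, mgm1-5) were grown with compound in YPEG medium (3% ethanol, 3% glycerol) for 48 hours at 37C. Growth rescue was measured as viability by CellTiterGlo luminescence after 10 minutes at ambient.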
aSyn yeast inh: rescues yeast growth from alpha-synuclein toxicity | Potency, µM (highest dose often 46.1 µM), actives largely listed as activators | 370,000 tested, 0.14% active | AID 652106 | Yeast expressing alpha-synuclein, growth rescue, BacTiter-Glo, 24 h; further: nearly all actives have a fitted effect of over 65% in size
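Galactose-induced alpha-syn yeast (OD600=0.02, raffinose-pregrown) + pinned cpd, 24 hr, 30 deg C; growth by BacTiter-Glo luminescence. Growth restoration scores as activation.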
FUS suppressor: rescues growth of FUS-expressing yeast | Potency, µM (doses to about 76.6 µM), usual class: activators | AID 1347120 | S. cerevisiae FUS-expressing, growth rescue, OD600, 24 h | 390,000 tested, 0.24% active; further: nearly all actives have a fitted effect of over 55% in size
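Quantitative HTS measuring growth restoration of FUS-toxic yeast. Galactose-induced cells (OD 0.005) were exposed 24hr at 30C to compounds at several concentrations, then absorbance at 600 nm was recorded.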
Hits are given with their value; - = inactive; ? = inconclusive; . = not tested or not shown; ! = not confirmed by another sample; [ ] = dose if it differs, or a comment. The call rests on the fitted dose curve; in most records, active means well fitted curve in the direction sought with a large enough effect; inconclusive means small, poorly fitted or top-dose-only effect, or another doubt; inactive means no such curve, though single readings can be large; an effect the other way counts as inactive or inconclusive.

SMILES | Abeta yeast res | TDP-43 yeast inh | Mito fusion yeast | aSyn yeast inh | FUS suppressor
COc1cccc(-c2nc(N3CC(C)CC(C)C3)c3ccccc3n2)c1O (stereo not given) | - | 13µM | - | - | -
CC(=O)C(Cl)C(=O)Nc1ccccc1 (stereo not given) | - | 3.55µM | - | - | -
c1ccc2c(c1)Cc1ccccc1O2 | - | - | - | - | -
CC(C)Cc1ccc(S(=O)(=O)N2CCN(c3ccccn3)CC2)cc1 | - | - | - | - | -
Cc1cccc(-c2cc(NC=O)c3ncc(-c4cccc(C(=O)N(C)C)c4)n3c2)c1 | - | - | . | - | -
COCCn1c(SCC(=O)c2ccccc2)nc2cc(C(=O)NC3CCCC3)ccc2c1=O | - | - | . | . | -
COc1ccccc1OCCOCCN1CCCC1 | - | - | - | - | -
N#Cc1ccc(/C=C2\CC3(OC(=O)c4ccco4)CCCN2C3)cc1 (stereo not given) | . | . | . | . | -
COc1ccccc1OCCn1cc(/C=N/NC(=O)c2ccncc2)c2ccccc21 | - | 13µM | - | - | -
O=C(CSc1c2c(nc3ccc(Cl)cc13)CCCC2)N1CCN(c2cccc(Cl)c2)CC1 | - | 16µM | . | . | ?
CCC(=O)Nc1ccc(NCc2ccc(-c3ccccc3)cc2)cc1 | - | 12.6µM | - | - | -
COc1ccc(NC(=O)CCn2c(=O)c3cccn3c3ccccc32)c(OC)c1 | - | 22.4µM | - | - | -
COc1ccc(-c2cc(C(F)(F)F)nc(-n3cc(Cl)cn3)n2)cc1 | - | 11µM | - | - | ?
CCC(C)(C)NC(=O)C1CCCN(S(=O)(=O)c2ccc3c(c2)CC(C)N3C(=O)C2CC2)C1 (stereo not given) | - | - | 11µM | - | -
O=C1CCCc2ccc3ccccc3c21 | - | - | . | - | -
Cc1onc(C(=O)NN)c1-c1csc(COc2ccc(Cl)cc2)n1 | - | 11.2µM | - | - | -
CCCC[C@H](C(=O)N(C)c1cccc(OC)c1)[C@@H](O)c1ccc2ccccc2c1 | . | . | . | . | -
CCOc1ccccc1N1CCN(C(=O)c2ccc(-c3ccc(OC(C)=O)cc3)cc2)CC1 | - | 20µM | ? | - | ?
COc1ccc(CNC(=O)C2CCN(S(=O)(=O)c3c(C)noc3/C=C/c3cccs3)CC2)cc1 | - | - | . | . | -
Fc1ccc(Nc2nnc(C(F)(F)F)s2)cc1 | - | 13µM | - | - | -
COc1ccc(CC(=O)NNC(=O)c2cc(Cl)ccc2OC)cc1 | - | - | - | - | -
C=CCN1c2ccc(Br)cc2C(=O)CS1(=O)=O | - | 20µM | - | - | -
COc1ccc(N2CCN(C(c3cc4cc(C)ccc4[nH]c3=O)c3nnnn3Cc3ccccc3)CC2)cc1 (stereo not given) | - | - | - | - | 8.9µM
CCCCn1nnc(NC(=S)NC(=O)c2cccs2)n1 | - | 35.5µM | - | - | .
Cc1ccc(NC(=O)C2CCCN2S(=O)(=O)c2cccnc2)c(C)c1 (stereo not given) | . | . | . | . | -
SMILES | Abeta yeast res | TDP-43 yeast inh | Mito fusion yeast | aSyn yeast inh | FUS suppressor
COc1ccc(N2CCN(S(=O)(=O)c3c(C)nc4scc(C)n4c3=O)CC2)cc1 | - | 14.1µM! | - | - | -
CCc1nc2c(OCc3ccc(Cl)cc3Cl)cccn2c1N(C)C(=O)c1ccccc1F | - | 18µM | . | - | ?
Cc1ncc(C)c2c([N+](=O)[O-])cccc12 | - | ? | . | - | -
COc1cc(-c2cc(OC)c3c(C)oc(C)c3c(=O)c2)ccc1OC(=O)c1ccccc1C | - | 20µM | . | . | ?
CCOC(=O)c1c(N)sc2c(O)c(Br)ccc12 | - | 11.2µM | - | - | -
CC(c1ccc2ccccc2c1)c1ccccc1C(=O)O (stereo not given) | - | 5.6µM | . | - | -
CC(C)(C)C(=O)Nc1ccc2nc(SCC(=O)N3CCc4ccccc43)sc2c1 | - | - | . | . | -
CC(C)(C)C(=O)Nc1ccccc1C(=O)Nc1cc(Cl)ccc1Cl | - | 22µM | - | - | -
Cc1ccccc1S(=O)(=O)Nc1nc2ccccc2nc1Cl | - | 10µM | - | - | -
CC(=O)Nc1cc(-c2ccccc2F)cn2c(-c3ccccc3)cnc12 | - | 20µM | . | - | -
COc1cc(C=C(c2nc3ccccc3s2)c2nc3ccccc3s2)ccc1O | - | -[0.397 µM] | 16µM | - | -
COCCN(C(=O)c1ccccc1F)c1nnc(-c2ccc(OC)cc2)s1 | - | - | - | - | ?
COc1ccc(NC(=O)COC(=O)/C=C/c2cccs2)c(OC)c1 | - | - | - | - | -
COCCn1c(/C=C/c2ccccc2)nc2ccccc21 | - | - | - | - | -
CC(=O)NC(c1ccc(F)c(F)c1)c1nc(-c2cnn(C)c2)cs1 (stereo not given) | - | - | . | ? | -
CCN(CC)S(=O)(=O)c1ccc2c(c1)c(=O)c(C(=O)N(C)Cc1ccccc1)cn2C | - | - | . | . | -
Cc1cccc(C(=O)OC(C)C(=O)N2CCc3ccccc3C2)c1C (stereo not given) | - | 18µM | - | - | .
O=C(CN1CCN(S(=O)(=O)c2ccccc2)CC1)N1CCc2ccccc21 | - | - | - | - | -
Fc1ccc(-c2noc3ncnc(N4CCCCC4)c23)cc1 | - | - | . | . | -
COC(=O)C1=CN(c2ccc(C(C)(C)C)cc2)C(N)=C(C#N)C1c1cccc([N+](=O)[O-])c1 (stereo not given) | - | - | . | - | ?
COc1ccc(C2Nc3ccccc3C(=O)N2Cc2ccco2)cc1COc1c(C)cc(NC(C)=O)cc1C (stereo not given) | . | . | . | . | 10µM
CCOC(=O)c1oc2ccc(S(=O)(=O)n3nc(-c4ccc(OC)cc4)cc3N)cc2c1C | - | - | 13µM | - | -
Cc1c(/C=C/C(=O)c2ccc(Cl)s2)cnn1C | - | 12.6µM | - | - | -
COc1cc(NC(=O)Cn2cc(S(=O)(=O)c3ccccc3)c(=O)c3ccccc32)cc(OC)c1 | - | - | . | . | -
Cc1ccccc1-c1cc2nc(NCc3ccncc3)n(C)c(=O)c2s1 | - | - | . | - | -
SMILES | Abeta yeast res | TDP-43 yeast inh | Mito fusion yeast | aSyn yeast inh | FUS suppressor
Cc1cccc(OCC(=O)Nc2ccc(Cl)c(-c3nc4ccccc4[nH]3)c2)c1 | - | 35µM | . | . | ?
Fc1ccc(-c2cc(-c3cccs3)cc(-c3ccccc3)n2)cc1 | - | - | - | - | -
Cc1ccc(C)c(NC(=O)c2ccc3nc(CCc4ccccc4)oc3c2)c1 | - | - | . | . | -
O=C1C=C(c2cccc(Cl)c2)C[C@@H](c2ccc(Cl)cc2)C1 | - | - | ? | - | ?
Cc1ccc(-n2ncc(C(=O)NCc3ccc4c(c3)OCO4)c2C2CCN(C(=O)OC(C)(C)C)CC2)c(C)c1 | ? | - | . | . | ?
COc1ccc(Br)c(C(=O)N2CCN(S(=O)(=O)/C=C/c3ccccc3)CC2)c1 | - | 12.6µM | - | - | -
CC(C)c1ccc(Nc2nc(NCc3ccco3)nc(N3CCOCC3)n2)cc1 | - | 16µM | - | - | -
CCOC(=O)c1c(N)sc2c(NC(C)=O)cccc12 | - | - | - | - | -
C=C(C)c1cccc(C(C)(C)NC(=O)Nc2cc(C)ccn2)c1 | - | - | - | - | .
CCn1c(SCC(=O)Nc2nc(-c3ccc(C)cc3)cs2)nnc1-c1ccccc1 | - | - | - | - | -
COCCCCOc1cc2nc(N3CCCN(C)CC3)nc(NC3CCN(C)CC3)c2cc1OC | . | . | . | - | .
COc1cccc(-c2nc(NC(C)(C)C)c3ccccc3n2)c1O | - | ? | - | - | -
O=C(c1cnccn1)N1CCc2c([nH]c3ccccc23)C1c1cccc(Cl)c1 (stereo not given) | - | 18µM | ? | ? | ?

Source: PubChem (National Center for Advancing Translational Sciences (NCATS))
